Some test systems named below: DU-145 prostate; K-562 leukemia; MALME-3M melanoma; MDA-MB-231 breast; RXF 393 renal; SF-268 CNS; SF-295 CNS; SF-539 CNS; UACC-257 melanoma; M14 melanoma.
Holding throughout (assay): NCI-60 one-dose screen, 48 h (100 = growth as untreated, 0 = no growth, -100 = all killed)
Common to all, as to conditions: 10 µM unless noted

The structures appear in SMILES notation. This is part of a sample that, as a whole, favours compounds with a hit. Of some 83,000 tested, about 20% had one in any assay.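 The endpoint reported here, percent growth, reads 100 for growth as untreated, 0 for no net growth and -100 for all cells dead.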 A number with no mark means an inactive call. The source made the active and inactive calls. Rule for the calls: active = growth percent below 10; inactive = the rest.

As for `O=C(CN1CCN(c2cc3c(cc2F)c(=O)c(C(=O)O)cn3C2CC2)CC1)Nc1cc(=O)[nH]c(=O)[nH]1`, the growth is 112% in the experiment on DU-145 prostate; 103% in the experiment on K-562 leukemia; 95.3% in the experiment on MALME-3M melanoma; 102% in the experiment with MDA-MB-231 breast; 94.4% in the experiment on RXF 393 renal; 100% in the experiment with SF-268 CNS. Moreover, the growth in the experiment on SF-295 CNS was 86.8%; in the experiment on SF-539 CNS it was 96.6%; in the experiment on UACC-257 melanoma, 103%; in the experiment on M14 melanoma, 89.2%.

With `CN1CCN(Cc2ccc(NC(=O)c3cncc(C#Cc4cnc(N)c5cccnc45)c3)cc2C(F)(F)F)CC1`, the growth is 24.6% with DU-145 prostate; 1.39% (active) in the experiment on K-562 leukemia; -56.8% (active) with MALME-3M melanoma; -20% (active) with MDA-MB-231 breast; -18.2% (active) with RXF 393 renal; 26.3% in the experiment with SF-268 CNS. Also, the growth was 12.7% in the experiment on SF-295 CNS, -28.3% (active) with SF-539 CNS, 18.8% in the experiment with UACC-257 melanoma and -18.8% (active) with M14 melanoma.

Take `COc1ccc(-c2nn(-c3ccccc3)cc2/C=C2\SC(=O)NC2=O)cc1`: the growth in the experiment with DU-145 prostate is 109%; in the experiment with K-562 leukemia, 86.7%; with MALME-3M melanoma, 112%; in the experiment with MDA-MB-231 breast, 84.4%; in the experiment with RXF 393 renal, 114%; with SF-268 CNS, 96.9%. The growth was 92% in the experiment on SF-295 CNS, 96.8% in the experiment on SF-539 CNS, 110% in the experiment on UACC-257 melanoma and 102% in the experiment on M14 melanoma.

As for `C=C1CC[C@@H]2[C@](C)(COC(C)=O)[C@H](OC(C)=O)CC[C@@]2(C)[C@@H]1CC(NCc1ccc(F)cc1)C1=CCOC1=O` (stereo not given in full), the growth with DU-145 prostate was 69.8%; with K-562 leukemia it was 18.8%; with MALME-3M melanoma, 65.1%; with MDA-MB-231 breast, 60.9%; in the experiment on RXF 393 renal, 80.6%; in the experiment with SF-268 CNS, 62.6%. Further, the growth in the experiment with SF-295 CNS was 96.1%; with SF-539 CNS, 64.4%; with UACC-257 melanoma it was 45.8%; with M14 melanoma, 37.3%.

For the compound `CCN(CC)CC#CCOC(=O)[C@]1(C)CCC[C@@]2(C)[C@H]1CC(C=O)=C1C=C(C(C)C)CC[C@@H]12`, the growth in the experiment with DU-145 prostate was 90.1%; in the experiment with K-562 leukemia, 20.7%; with MALME-3M melanoma, 82.3%; in the experiment with MDA-MB-231 breast, 76%; with RXF 393 renal, 61.2%; with SF-268 CNS, 75.8%. Moreover, the growth with SF-295 CNS was 71.8%; with SF-539 CNS it was 49.1%; in the experiment on UACC-257 melanoma, 85.4%; with M14 melanoma it was 56.4%.

For the compound `CN(C)c1ccc(/C=C(\C#N)c2nc3ccccc3s2)cc1`, the growth in the experiment on DU-145 prostate was 120%; in the experiment on K-562 leukemia, 119%; in the experiment with MALME-3M melanoma, 111%; with MDA-MB-231 breast, 106%; in the experiment on RXF 393 renal, 116%; in the experiment on SF-268 CNS, 102%. The growth with SF-295 CNS was 92.9%; in the experiment on SF-539 CNS, 100%; in the experiment with UACC-257 melanoma, 93.5%; with M14 melanoma, 110%.

For `O=S(=O)(Nc1ccc(F)c(Cl)c1)c1ccc(-c2cnc(C3CC3)o2)cc1`, the growth in the experiment with DU-145 prostate is 16.3%; in the experiment with K-562 leukemia, 15.4%; in the experiment on MALME-3M melanoma it was 45%; with MDA-MB-231 breast, 36.2%; in the experiment with RXF 393 renal, -9.55% (active); in the experiment with SF-268 CNS, 52.2%. In addition, the growth is 5.73% (active) with SF-295 CNS, -14.7% (active) in the experiment on SF-539 CNS, 48.2% in the experiment on UACC-257 melanoma and 24.8% with M14 melanoma.

Take `COc1ccc(OCC(=O)Nc2ccc(-c3nc4ccccc4s3)cc2C)cc1`: the growth in the experiment with DU-145 prostate was 110%; with K-562 leukemia it was 59.5%; with MALME-3M melanoma it was 100%; with MDA-MB-231 breast, 85.7%; with RXF 393 renal, 115%; with SF-268 CNS, 94.3%. The growth in the experiment with SF-295 CNS is 99.8%; in the experiment on SF-539 CNS, 89.6%; in the experiment with UACC-257 melanoma, 109%; in the experiment on M14 melanoma it was 89.9%.

As to `Cc1ccc(-c2nc(/C=N/Nc3cc(C)nc4ccc(Br)cc34)c(C)o2)cc1`, the growth in the experiment with DU-145 prostate is -33.3% (active); with K-562 leukemia, -33.2% (active); in the experiment on MALME-3M melanoma, -82% (active); with MDA-MB-231 breast, -91.9% (active); with RXF 393 renal, -94.1% (active); in the experiment on SF-268 CNS it was -59.4% (active). In addition, the growth in the experiment with SF-295 CNS was 85.7%; in the experiment on SF-539 CNS, 71.3%; in the experiment on UACC-257 melanoma it was 97%; with M14 melanoma, -50.2% (active).

For the compound `CS(=O)(=O)c1ccc(-c2cnc3ccc(-c4cccc(S(C)(=O)=O)c4)nn23)cc1`, the growth with DU-145 prostate is 27.9%; in the experiment with K-562 leukemia it was 46.9%; in the experiment with MALME-3M melanoma, 35.3%; in the experiment with MDA-MB-231 breast, 49.4%; in the experiment on RXF 393 renal it was 9.52% (active); in the experiment on SF-268 CNS, 36.3%. Further, the growth in the experiment with SF-295 CNS is 53.7%; in the experiment on SF-539 CNS, 24%; in the experiment on UACC-257 melanoma, 58.1%; in the experiment on M14 melanoma, 42.8%.

Turning to `COc1ccc(/C=C/C(=O)c2ccc(NC(=O)c3cc4cc5ccccc5nc4s3)cc2)cc1OC`, the growth with DU-145 prostate was 106%; in the experiment with K-562 leukemia, 80.6%; in the experiment on MALME-3M melanoma, 98.6%; with MDA-MB-231 breast, 91.6%; in the experiment with RXF 393 renal, 111%; in the experiment on SF-268 CNS, 98.9%. The growth in the experiment on SF-295 CNS was 99.4%; in the experiment with SF-539 CNS it was 99.7%; in the experiment on UACC-257 melanoma, 108%; with M14 melanoma it was 98.9%.

`COc1ccc(-c2cc(NC(=O)Nc3ccc(O)cc3)no2)cc1`: the growth is 66.7% in the experiment with DU-145 prostate; 29.2% in the experiment with K-562 leukemia; 78% with MALME-3M melanoma; 67.5% in the experiment on MDA-MB-231 breast; 90.9% in the experiment with RXF 393 renal; 62.2% in the experiment on SF-268 CNS. In addition, the growth is 58.9% in the experiment with SF-295 CNS, 69.5% in the experiment on SF-539 CNS, 84.6% in the experiment on UACC-257 melanoma and 35.1% in the experiment with M14 melanoma.

Source of the values: PubChem BioAssay (NCI).
